From PubChem BioAssay AID720554 (ICCB-Longwood Screening Facility, Harvard Medical School, 2013)
Among all 12,000 compounds or so, about 45 (0.4%) were called active. The sample holds actives, similar compounds and a random draw of the others, so the mix is not that of the screen. Rule as the data show it: active = inhibition mostly above about 83% (no sharp cut-off); inactive = mostly below about 52%.

Experiments:
[1] = BmaI1 acyl-homoserine lactone synthase inhibition – biochemical, fluorescence intensity, with counterscreen (AID 720554); conditions: BmaI1 enzyme assay, measured here: counterscreen fluorescence % control, concentration not given here
[2] = system: acyl-homoserine lactone synthase BmaI1 (Burkholderia mallei ATCC 23344); assay: as above; conditions: BmaI1 enzyme assay, stronger effect = higher value, concentration not given here

Row | SMILES | inhibition [1] [%] | inhibition [2]
1 | COC(=O)COc1cc(NO)ccc1N=O | 4.5 | 88.5% (active)
2 | COc1ccc(OCC(=O)N2CC(C)CC(C)C2)cc1 (configuration not stated) | -8 | 7% (inactive)
3 | COc1ccc(C(=O)Nc2nccs2)c(F)c1 | 6.5 | 9.5% (inactive)
4 | COC(=O)c1ccc(-n2c(C)cc(C(=O)CN3C(=O)CN(C)C3=O)c2C)cc1 | -4.5 | 9% (inactive)
5 | O=S(=O)(NNC1=NCCCCC1)c1ccccc1 | 28.5 | 63.5% (inactive)
6 | Cc1ccc(S(=O)(=O)NCC(=O)OC2CCOC2=O)cc1 (configuration not stated) | 4 | -3% (inactive)
7 | CC(C)(C)c1ccc(C(=O)NCCc2ccccn2)cc1 | 2 | 5.5% (inactive)
8 | Oc1cc2c(cc1C(c1ccc(C(F)(F)F)cc1)N1CCN(c3ccccc3)CC1)OCO2 (configuration not stated) | 5 | 5.5% (inactive)
9 | CCOc1ccc(O)c(C=NC2CCCC2)c1 | 2.5 | 2.5% (inactive)
10 | COC(=O)C(C)Sc1ncnc2sc(C)c(C)c12 (configuration not stated) | 7 | 13% (inactive)
11 | FC(F)Oc1ccc(NC(=S)NC2CCCC2)cc1 | -10.5 | -12.5% (inactive)
12 | O=C(Nc1ccc(N2CCCCCC2)cc1)c1ccncc1 | 26.5 | 62% (inactive)
13 | N[C@@H](C(=O)N[C@@H]1C(=O)N2C(C(=O)O)=C(Cl)CS[C@H]12)c1ccccc1 | 4.5 | 5% (inactive)
14 | CN(C(=O)c1ccco1)C1(c2ccccc2Cl)CCCCC1=O (configuration not stated) | 5.5 | 9.5% (inactive)
15 | CC(=O)Nc1ccc(/C=N/N2C(=O)c3ccccc3C2=O)cc1 | 14.5 | 13% (inactive)
16 | CCCn1c(C)cc(/C=C(\C#N)C(=O)Oc2c(C)ccc(C)c2C)c1C | 2.5 | 17.5% (inactive)
17 | Cc1ccc(Cn2c(=S)[nH]c3ccccc32)cc1 | 3 | 97% (active)
18 | Cc1noc(C)c1COc1ccc(C(=O)OCC(N)=O)cc1 | 3 | 14% (inactive)
19 | COC(=O)c1ccc(C(c2cc3c(cc2O)OCO3)N2CCN(c3ccccc3)CC2)cc1 (configuration not stated) | 24 | 83% (active)
20 | Fc1ccccc1NC(=S)N/N=C/c1cn(-c2ccccc2)nc1-c1cc2ccccc2o1 | 2.5 | 6% (inactive)
21 | COc1ccc(COC(=O)c2cc(O)c3ccccc3c2O)cc1F | 19.5 | 84.5% (active)

Row | SMILES | inhibition [1] [%] | inhibition [2]
22 | O=C(O)c1ccc(NNC(=S)NCC2CCCO2)cc1 (configuration not stated) | -33 | -78.5% (inactive)
23 | O=C(OCC(=O)N1CCC(Cc2ccccc2)CC1)c1ccc(O)cc1 | -7.5 | 2.5% (inactive)
24 | CCn1c(CCC(=O)N2CCN(c3ccccn3)CC2)nc2cc(S(N)(=O)=O)ccc21 | -0.5 | 98% (active)
25 | O=C(COc1ncnc2ccc(Br)cc12)N1CCCCC1 | 4.5 | 4.5% (inactive)
26 | Oc1c(C(c2cccnc2)N2CCOCC2)ccc2cccnc12 (configuration not stated) | 28.5 | 105% (active)
27 | CC(C)(C)Cc1nc2ccccc2[nH]1 | 18 | 20.5% (inactive)
28 | S=c1[nH]cc2ccccn12 | 5.5 | 96.5% (active)
29 | CC1(C)C(=O)Nc2ccccc2N1C(=O)CSc1ncnc2ccccc12 | 10.5 | 18.5% (inactive)
30 | Nc1nc2cc(S(=O)(=O)N3CCOCC3)ccc2o1 | -5.5 | 2.5% (inactive)
31 | Nc1ccc(S(=O)(=O)c2ccc(N)cc2)cc1 | 6 | -2.5% (inactive)
32 | COc1ccc(NC(=O)COC(=O)C23CCC(=O)N2c2ccccc2S3)cc1 (configuration not stated) | 5 | -0.5% (inactive)
33 | O=C(CN1C(=O)c2ccccc2S1(=O)=O)N1N=C(c2ccc(Cl)cc2)CC1c1ccco1 (configuration not stated) | 10.5 | 15% (inactive)
34 | CC1Sc2ccc(C(=O)Oc3ccc4c(c3)OCO4)cc2NC1=O (configuration not stated) | 2 | 35.5% (inactive)
35 | Cc1cc(=O)[nH]c(NNC(=S)Nc2ccc(S(=O)(=O)N3CCOCC3)cc2)n1 | 10 | 72% (inactive)
36 | CCCCN1C(=O)CC(C(=O)O)C1c1ccc(OC)cc1 (configuration not stated) | 3 | -3.5% (inactive)
37 | COc1cccc(N2C(=O)CC(n3nc(Nc4cccc(C)c4)sc3=S)C2=O)c1 (configuration not stated) | 27.5 | 102% (active)
38 | O=C(N/N=C/c1sc(N2CCCCC2)nc1-c1cccs1)c1ccccc1 | -8.5 | 17% (inactive)
39 | Cc1nn(-c2ccccc2)c2c1CC(C#N)(c1ccccn1)C1CCCN21 (configuration not stated) | 3 | 10% (inactive)
40 | Cc1cc(C)nc(SCC(=O)OCCN2C(=O)c3ccccc3C2=O)n1 | 9.5 | 18% (inactive)
41 | CCOC(=O)c1c(N)sn(-c2ccccc2)c1=S | 14.5 | 17% (inactive)
42 | Cc1c(C(=O)O)sc2nc(CSc3nnc(-c4ccc(F)cc4)n3C)[nH]c(=O)c12 | 2.5 | 3% (inactive)

Row | SMILES | inhibition [1] [%] | inhibition [2]
43 | CNC(=O)c1sc(CN2C(=O)c3ccccc3S2(=O)=O)nc1C | -7 | 91% (active)
44 | CN(C)S(=O)(=O)c1cccc(COC(=O)c2cn(-c3ccccc3)nc2-c2cccs2)c1 | -2.5 | 8.5% (inactive)
45 | O=C1CCC(C(=O)NC2CCCCCC2)=NN1 | 11 | 18.5% (inactive)
46 | COc1ccc(N2CCN(C(=S)Cc3ccccc3)CC2)cc1 | 5 | 8.5% (inactive)
47 | COc1cc(C(=O)CSc2cccc[n+]2[O-])cc(OC)c1OC | 6.5 | 87% (active)
48 | C[C@@H](C(=O)N1CCSC1=NCc1ccccc1)N1C(=O)C2CC=CCC2C1=O (some centres not stated) | 4 | 8.5% (inactive)
49 | Cc1ccc(NC(=O)Nc2ccc3c(c2)C(=O)NC3=O)cc1 | 14 | 9% (inactive)
50 | CCOC(=O)C(Sc1n[nH]c(N)n1)c1ccccc1 (configuration not stated) | 13.5 | 15.5% (inactive)
51 | Cc1ccc(C(=O)OCC(=O)Nc2ccc(N(C)C)cc2)c(C)c1 | -7.5 | 24.5% (inactive)
52 | COc1cccc(-n2c(SC3CCOC3=O)nc3ccccc3c2=O)c1 (configuration not stated) | 13.5 | 14.5% (inactive)
53 | CN1/C(=C\C=N\NC(=O)c2cccnc2)C(C)(C)c2ccccc21 | 7 | 43% (inactive)
54 | COc1cccc(NC(=O)/C=N/O)c1 | 19.5 | 37.5% (inactive)
55 | Nc1ccc(S(=O)(=O)CCSS(=O)(=O)c2ccc(N)cc2)cc1 | 0.5 | 88% (active)
56 | O=C(COC(=O)/C=C/c1ccco1)Nc1cccc(C(F)(F)F)c1 | -1 | 0.5% (inactive)
57 | CCC(=O)Nc1ccc(C(=O)CN2C(=O)NC3(CCCc4ccccc43)C2=O)cc1 (configuration not stated) | 16 | 14.5% (inactive)
58 | O=C1CCc2ccccc2N1 | -5 | -11% (inactive)
59 | O=Nc1c(O)[nH]c2c(C(F)(F)F)cccc12 | 11 | 13% (inactive)
60 | CN=c1scc(-c2ccccc2)n1/N=C/c1ccsc1 | -7 | 6% (inactive)
61 | CN(C)S(=O)(=O)c1cccc(-c2nnc3n2N=C(c2cccs2)CS3)c1 | -1 | 87.5% (active)
